Results on 96 molecules are retold here after PubChem BioAssay AID1851 (National Center for Advancing Translational Sciences (NCATS), 2009).

About 5,100 (32%) of roughly 16,000 compounds were called active. Another 25% or so got no clear call; they are omitted. The list shows a part of the results. Values without a mark were called inactive. The call rests on the fitted dose curve; in most records, active means well fitted curve in the direction sought with a large enough effect; inconclusive means small, poorly fitted or top-dose-only effect, or effect the other way; inactive means no such curve, though single readings can be large or run the other way.
On the % scale 0 is the no-effect control and ±100 the full control effect.

The target of the experiment is Cytochrome P450 3A4 (Homo sapiens) (UniProt P08684). The experiment can be described thus: Cytochrome panel assay with activity outcomes. Conditions: recombinant CYP, pro-luciferin dealkylation, luminescence, p450-cyp3a4; series mostly up to 57.1 µM; activity, negative = inhibition: at the top concentration.
Chain of Cytochrome P450 3A4 (Homo sapiens) (P08684 whole entry, looked up): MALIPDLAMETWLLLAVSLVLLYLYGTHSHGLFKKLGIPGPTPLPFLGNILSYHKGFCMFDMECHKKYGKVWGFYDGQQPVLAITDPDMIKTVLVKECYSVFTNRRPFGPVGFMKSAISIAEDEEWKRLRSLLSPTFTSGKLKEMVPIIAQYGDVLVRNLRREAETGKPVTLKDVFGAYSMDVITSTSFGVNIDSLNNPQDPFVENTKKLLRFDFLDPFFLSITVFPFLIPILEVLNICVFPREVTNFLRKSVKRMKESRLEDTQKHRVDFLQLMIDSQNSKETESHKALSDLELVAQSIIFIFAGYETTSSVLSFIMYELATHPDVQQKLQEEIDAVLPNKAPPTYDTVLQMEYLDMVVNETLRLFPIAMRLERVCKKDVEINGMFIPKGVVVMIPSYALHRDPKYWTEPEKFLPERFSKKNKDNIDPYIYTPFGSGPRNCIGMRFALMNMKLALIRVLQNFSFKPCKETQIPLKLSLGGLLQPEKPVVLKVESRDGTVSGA
For the molecule `C[N+](C)(C)c1cc2c(nn1)Nc1ccccc1S2`, the activity, negative = inhibition is -5.56% [at 11.4 µM].
Same read-out and setting: in the case of `NC(N)=N/N=C(\c1ccc(Cl)cc1)C1CC1` it was -13.1% [at 11.4 µM].
For the molecule `NCCn1c(=O)c(CCc2ccccc2)nc2cncnc21`, the AC50 is 15.8 µM (active).
With `COCC(=O)N1CCC[C@@]2(CCN(c3ncccn3)C2)C1`, the “activity, negative = inhibition” value is -13.1%.
Take `Cc1[nH]n(-c2ccc(S(=O)(=O)O)cc2)c(=O)c1N=Nc1ccccc1`: the activity, negative = inhibition was 1.46% [at 11.4 µM].
Consider `O=c1c2c(nc3c(-c4ccccc4)c[nH]n13)CCC2`, for which the “activity, negative = inhibition” value is -13.1%.
`Cc1cccc(C)c1NC(=O)C(NC=O)c1ccccc1Cl` (stereo unspecified): the AC50 is 10 µM (active).
As for `Cc1cccc(C)c1OC1(c2ccccc2)OC(=O)c2ccccc21` (stereo unspecified), the AC50 is 8.91 µM (active).
For the molecule `CC(=O)OC[C@@H]1O[C@@H](O/N=C2/C[C@@H](O)[C@@H](O)[C@@H]3[C@@H]4C(=O)N(C5CCCCC5)C(=O)[C@H]4CC[C@H]23)[C@H](OC(C)=O)[C@H](OC(C)=O)[C@@H]1OC(C)=O`, the activity, negative = inhibition was -4% [at 11.4 µM].
As to `CS(=O)(=O)Nc1cccc(-c2cc(NCc3ccccc3)ncn2)c1`, the AC50 is 15.8 µM (active).
For the molecule `CS(=O)(=O)c1ccc(/C=N\NC(N)=S)cc1`, the activity, negative = inhibition was -4.4% [at 11.4 µM].
For `O=C(NCCCN1CCOCC1)c1cc(C(=O)C2CC2)c[nH]1`, the “activity, negative = inhibition” value is -2.72%.
On to `O=C1OCCC=C1[C@@H](O)CCc1ccccc1`, for which the activity, negative = inhibition is -19.7% [at 11.4 µM].
As to `CN(C)c1ccc(-c2ccc3ncnc(N(C)C)c3c2)cc1`, the AC50 was 6.31 µM (active).
Consider `N#Cc1cccc(NC(=O)N2CC3(CCN(C(=O)c4ccco4)CC3)C2)c1`, for which the “activity, negative = inhibition” value is -26.1%.
For `CC1(C)OC(=O)N(Cc2ccco2)C1(C)O` (stereo unspecified), the “activity, negative = inhibition” value was -11.6%.
For `CN1CCC2(CC1)CCN(S(=O)(=O)c1ccccc1)CC2`, the “activity, negative = inhibition” value was -12.4%.
Take `COc1cc2c(cc1OC)C(C(=O)Nc1ccccn1)C(c1cccnc1)N(C)C2=O` (stereo unspecified): the activity, negative = inhibition was -22% [at 11.4 µM].
`N#CCSc1ncnc2c1cnn2CCO`: the “activity, negative = inhibition” value is -21.9%.
Still for that read-out and setting: the figure for `COc1ccc(C(=O)n2c(SC)nc3cc4c(cc32)OCCO4)cc1` is -12% [at 2.29 µM].
In the case of `O=C(CSCc1cccc(Cl)c1)N/N=C/c1ccc(OCC(=O)N2CCCCC2)cc1`, the half-maximal activity concentration (AC50) is 14.1 µM (active).
For the molecule `O[C@H](CN1CCN(c2cccc(Cl)c2)CC1)C(c1ccccc1)c1ccccc1`, the AC50 entry was “inactive”.
Turning to `CO[C@@H]1COC(=O)CCC[C@@H](C)[C@H](OC)COC(=O)CCC[C@H]1C`, the activity, negative = inhibition is -19.8% [at 11.4 µM].
As to `C[N+](C)(N)CCC[N+](C)(C)N`, the “activity, negative = inhibition” value was -4.61% [at 11.4 µM].
As for `C=CCNC(=O)C1CCN(S(=O)(=O)CC)CC1`, the “activity, negative = inhibition” value is 3.37%.
Consider `O=C(Nc1cccc(F)c1)/C(=C\c1ccco1)NC(=O)c1cccs1`, for which the “activity, negative = inhibition” value was -8.91% [at 2.29 µM].
Regarding `Cc1[nH]n2c(=O)c(C#N)c(-c3ccccc3)nc2c1-c1ccccc1`, the “activity, negative = inhibition” value is -9.5%.
Regarding `Cc1ncc([N+](=O)[O-])n1CCOC(=O)NC(NCc1ccccc1)C(Cl)(Cl)Cl` (stereo unspecified), the AC50 is 15.8 µM (active).
Take `CC(C)(C)NC(=O)C(=O)NNC(=O)c1ccccc1`: the “activity, negative = inhibition” value was 5.58%.
For `CCNC(=S)NNC(=O)CCn1c2ccccc2c2ccccc21`, the AC50 is 4.47 µM (active).
On the same count and under the same terms, the figure for `CN(C)C(=O)c1ccc(-c2cncnc2NCc2ccccc2)cc1` is 2.51 µM (active); for `Cc1ccc(OCC(=O)Nc2ccccc2N2CCOCC2)c(C)c1` it is 14.1 µM (active); for `COc1ccc(NC(=O)c2ccc(COc3ccccc3)o2)cc1` it is 22.4 µM (active).
As for `O=C(N[C@@H](c1ccccc1)[C@@H]1C[C@H]1C(=O)NCc1ccccn1)OCc1ccccc1`, the AC50 was 6.31 µM (active).
In the case of `O=S(=O)(c1ccccc1)N1CCC2(CCCN(Cc3nccs3)C2)CC1`, the AC50 was 3.16 µM (active).
Regarding `C[C@@H](C1=C(CCN(C)C)Cc2ccccc21)c1ccccn1`, the “activity, negative = inhibition” value was -14.4%.
Consider `COc1ccc(/C(O)=C2/C(=O)C(=O)N(CCCC(=O)O)C2c2ccc(OC)cc2)cc1` (stereo unspecified), for which the “activity, negative = inhibition” value was 3%.
Regarding `O=C(NCC(c1cccs1)N1CCOCC1)c1ccco1` (stereo unspecified), the “activity, negative = inhibition” value was -11.4%.
Consider `Cn1c(=O)c2[nH]c(CCCCc3nc4c([nH]3)c(=O)n(C)c(=S)n4C)nc2n(C)c1=S`, for which the AC50 is 1.26 µM (active).
Regarding `CC(=O)c1ccc(-n2c(CCC(=O)O)ccc2-c2cccs2)cc1`, the “activity, negative = inhibition” value was -24.9%.
`COc1cccc([C@@H]2Oc3ccc(OC)cc3/C(=N/OC[C@@H](O)COCc3ccco3)[C@@H]2O)c1`: the AC50 is 3.16 µM (active).
For `Cc1snc(SCC(=O)N/N=C(\N)COc2cccc(C(F)(F)F)c2)c1C#N`, the AC50 was 3.16 µM (active).
In the case of `COc1ccccc1/C=N/NC(=O)CC(=O)Nc1ccc(Cl)c(Cl)c1`, the AC50 is 7.94 µM (active).
For `CCn1c(CC(=O)Nc2ccc(C)cc2)nnc1SCC(=O)NCCc1ccccc1`, the AC50 was 10 µM (active).
As for `N#CC(c1ccc(Cl)cc1)c1nc2ccccc2nc1C(F)(F)F` (stereo unspecified), the activity, negative = inhibition is 15.3% [at 2.29 µM].
Still for that read-out and setting: in the case of `O=P(O)(CCc1ccccc1)C(O)c1ccccc1` (stereo unspecified) it was 2.84% [at 11.4 µM]; in that of `CCn1c(O)c(/C=C2\C=Nc3ccccc32)sc1=Nc1ccc(C)cc1`, -3.41% [at 2.29 µM].
Turning to `CN(Cc1ccco1)c1ncnc2ccc(-c3ccccc3Cl)cc12`, the AC50 was 15.8 µM (active).
Regarding `Cc1cc(NC(=O)CSc2nc3ccccc3c(=O)n2CCCC(=O)NCc2ccco2)n[nH]1`, the AC50 was 3.55 µM (active).
For the molecule `CN1CCN(c2ncc3ncc(=O)n(-c4ccccc4)c3n2)CC1`, the “activity, negative = inhibition” value is -3.73%.
In the case of `CC1=N/C(=C\c2ccc([N+](=O)[O-])cc2)C(=O)N1c1ccc(Br)c(C)c1`, the AC50 is 2.82 µM (active).
Consider `COc1ccc(O[C@H]2C=C[C@@H](c3ccccc3)O[C@H]2CO/N=C(/C)CCC(=O)OC[C@@H]2O[C@H](c3ccccc3)C=C[C@@H]2Oc2ccc(OC)cc2)cc1`, for which the AC50 was 3.98 µM (active).
Turning to `CN(C)Cc1cc(C(C)(C)C)ccc1-c1ccc(C(C)(C)C)cc1CN(C)C`, the activity, negative = inhibition is 5.04% [at 11.4 µM].
Take `O=C(COc1cccc(NC(=O)c2cccc([N+](=O)[O-])c2)c1)c1ccc(Br)cc1`: the “activity, negative = inhibition” value was 25.1%.
For the molecule `O=C(Nc1ccn(Cc2ccccc2F)n1)c1ccc(COc2cc(Cl)ccc2Cl)o1`, the AC50 was 0.891 µM (active).
With `CN1CCN(c2ncc3nc(-c4cccs4)c(=O)n(CCc4ccccc4)c3n2)CC1`, the AC50 was 20 µM (active).
Take `N#Cc1cccc(-c2nc(NCc3cccs3)c3ccccc3n2)c1`: the AC50 was 3.98 µM (active).
Consider `O=C(NCCc1c[nH]c2ccccc12)[C@@H]1C[C@H]1[C@@H](NP(=O)(c1ccccc1)c1ccccc1)c1ccccc1`, for which the AC50 was 1.26 µM (active).
Take `O=C1NCCc2c1[nH]c1ccccc21`: the activity, negative = inhibition was 17.8% [at 2.29 µM].
As to `CN(C)Cc1ccc(O)c(CN(C)C)n1`, the activity, negative = inhibition is -18.2% [at 11.4 µM].
The same measure, in the same setting: the figure for `Nc1c(OCC(=O)O)ccc2cc(S(=O)(=O)O)ccc12` is -9.68% [at 11.4 µM].
Turning to `O=C(CSc1nnc(Cn2nnc3ccccc32)o1)Nc1cccc(Cl)c1`, the AC50 was 8.91 µM (active).
As to `CN(C)C(=O)c1ccc(-c2nc(NCc3cccs3)c3ccccc3n2)cc1`, the AC50 was 15.8 µM (active).
`Cc1ccccc1-c1nc(CS(=O)CC(=O)NCCCN(C)c2ccccc2)c(C)o1` (stereo unspecified): the AC50 is 3.98 µM (active).
`COc1cccc(OC)c1OCCCN1CCOCC1`: the “activity, negative = inhibition” value is -7.58%.
Consider `COc1ccccc1CCn1c(=O)c(-c2cn(C)c3ccccc23)nc2cncnc21`, for which the AC50 is 2.51 µM (active).
Take `CCc1cc2c(=O)n(-c3ccccc3)c(=S)[nH]c2s1`: the “activity, negative = inhibition” value was -18.8%.
With `O=C(c1cnccn1)N1CCC2(CCCN(C(c3ccccc3)c3ccccc3)C2)CC1`, the AC50 was 1.58 µM (active).
As to `Cn1c(=O)c(-c2ccccc2)nc2cnc(N3CCNCC3)nc21`, the “activity, negative = inhibition” value is -28%.
With `CCc1ccc(OCCCC(=O)Nc2ccc(N3CCCCC3)cc2)cc1`, the “activity, negative = inhibition” value is -10.4%.
`Cc1cccc(C)c1NC(=S)NC(=O)CCc1ccccc1`: the AC50 was 12.6 µM (active).
In the case of `Oc1ccccc1-c1nnc(-c2ccc(C(F)(F)F)cc2)o1`, the “activity, negative = inhibition” value is 6.83%.
Consider `Cc1ccc(CNC(=O)C2CCC(=O)N2C2CCCCC2)cc1` (stereo unspecified), for which the AC50 was 7.94 µM (active).
Take `COc1cccc(-c2[nH]nc3c2C(c2ccsc2)C(C#N)=C(N)O3)c1` (stereo unspecified): the AC50 is 7.08 µM (active).
As for `COC(=O)c1ccc(NC(=S)N2CCN(Cc3cccc(C)c3)CC2)cc1`, the AC50 was 12.6 µM (active).
Take `OCCN=C1CCCc2c1[nH]c1ccc(Br)cc21`: the “activity, negative = inhibition” value was -11%.
For the molecule `COc1ccc2oc(=O)c(NC(=O)C3CCCCC3)cc2c1`, the “activity, negative = inhibition” value was -7.77%.
On the same count and under the same terms, in the case of `Cc1ccc(NC(=O)NNC(=O)Cn2nc(-c3ccccc3)c(-c3ccccc3)c(C#N)c2=O)cc1` it was 26.4% [at 0.457 µM].
For `Cc1nc2ccccn2c1C(=O)N/N=C/c1ccccc1[N+](=O)[O-]`, the AC50 is 12.6 µM (active).
Still for that read-out and setting: in the case of `CCOc1cc(CNCCO)cc(Br)c1OCc1ccccc1Cl` it was 2 µM (active).
With `Cc1c(C)c(C)c(CC2(C)CSC2)c(CC2(C)CSC2)c1C`, the activity, negative = inhibition was -14.4% [at 11.4 µM].
As to `COc1ccccc1CN1CC[C@@]2(CCCN(C(C)=O)C2)C1`, the “activity, negative = inhibition” value is -22.3%.
Turning to `Cc1ccc(C)c(OCCCC(C)(C)C(=O)O)c1`, the activity, negative = inhibition was 5.28% [at 25.6 µM].
With `Cc1ccc(C(OC(=O)c2ccco2)C(=O)NC2CCCCC2)cc1` (stereo unspecified), the activity, negative = inhibition is -11.1% [at 2.29 µM].
Turning to `COc1ccc(-n2cnnc2)cc1`, the “activity, negative = inhibition” value is -29.4%.
Same read-out and setting: the figure for `O=C(O)[C@@H]1CCCN1Cc1cc2ccccc2c2ccccc12` is -12.1% [at 11.4 µM].
Regarding `Cc1cc(C)n(C(=O)CCCCCCCCC(=O)n2nc(C)cc2C)n1`, the AC50 is 4.47 µM (active).
`C/C(=N/NC(=O)c1cccs1)c1ccc(NC(=O)COc2ccc(Cl)cc2Cl)cc1`: the “activity, negative = inhibition” value is -10.1% [at 2.29 µM].
Still for that read-out and setting: in the case of `C[C@H](c1ccccc1)N1C(=O)[C@H]2[C@@H]3[C@H](O)[C@H](O)CC(=O)[C@H]3CC[C@H]2C1=O` it was -18.1% [at 11.4 µM].
Regarding `COc1ccc2nc3oc(C(=O)NCc4cccs4)cc3cc2c1`, the “activity, negative = inhibition” value is -23.2%.
The same measure, in the same setting: the figure for `NCCNC(=S)S` is -20.2% [at 11.4 µM]; for `O=S(=O)(NCc1cc(-c2ccccc2Cl)no1)c1ccccc1` it is -24.6%.
For `C=CCNC(=O)/C(=C\c1ccc2c(c1)OCO2)NC(=O)c1ccc(Br)cc1`, the AC50 was 0.447 µM (active).
For the molecule `CCN(CC(=O)NCc1cccs1)S(=O)(=O)c1ccc(C(C)C)cc1`, the AC50 is 7.08 µM (active).
`CN(C)c1cc(=O)n2c(n1)SCCC2`: the activity, negative = inhibition is -1.72% [at 2.29 µM].
The same measure, in the same setting: in the case of `Cc1cc(C)cc(-n2c(C)cc(C=C(C#N)C#N)c2C)c1` it was 4.93%.
